Bioassay records deposited in PubChem BioAssay by Sanford-Burnham Center for Chemical Genomics.
CYP2C9 activ = human CYP2C9 activators, primary screen, biochemical, luminescence | Cytochrome P450 2C9 (Homo sapiens), P11712 | recombinant CYP2C9, luciferin-H conversion; hits give high values; factor 1 = untreated enzyme, 0 = blocked | activation factor at 5 µM | actives 1.4% (n = 96,000) | AID 1024, 2008;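 active = activation factor of 2 or more for CYP2C9 at a 5 µM dose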;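 also: 0 = sulfaphenazole-blocked wells and 1 = vehicle-only wells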
PLAP act = PLAP enzyme activators, biochemical, luminescence, HTS; purified PLAP enzyme, luminescent substrate read-out; hits give high values; Alkaline phosphatase, placental type (Homo sapiens), P05187; actives 1.2% (n = 96,000); activation fold at 20 µM; in the data active = activation fold above about 2
CYP2C19 inhib = blockers of cytochrome P450 2C19 activity – biochemical, luminescence, ADME assay, primary screen. P33261. CYP2C19 Supersomes, luciferin-H EGE luminescence, 30 min. inhibition, % at 5 µM. actives 21% (n = 96,000);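 active = CYP2C19 inhibition above a set limit at 5 µM in the primary screen, cut at about 50% in these data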;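 also: plate controls were negative control wells for no effect and 2.5 mM tranylcypromine positive control for full effect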
Target sequence (P33261 whole entry, looked up): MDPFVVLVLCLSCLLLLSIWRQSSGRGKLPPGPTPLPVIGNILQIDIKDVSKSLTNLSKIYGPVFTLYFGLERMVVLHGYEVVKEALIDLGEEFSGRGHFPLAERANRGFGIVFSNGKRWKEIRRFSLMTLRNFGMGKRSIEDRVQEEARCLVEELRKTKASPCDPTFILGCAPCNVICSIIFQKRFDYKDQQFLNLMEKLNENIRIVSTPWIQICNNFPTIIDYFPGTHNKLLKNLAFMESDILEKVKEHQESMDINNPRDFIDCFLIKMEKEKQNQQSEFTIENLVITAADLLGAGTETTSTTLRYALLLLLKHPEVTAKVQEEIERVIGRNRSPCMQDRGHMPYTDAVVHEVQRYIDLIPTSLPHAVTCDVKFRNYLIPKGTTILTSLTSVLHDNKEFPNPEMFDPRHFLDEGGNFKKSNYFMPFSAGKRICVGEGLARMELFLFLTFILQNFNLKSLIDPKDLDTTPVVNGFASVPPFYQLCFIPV
CYP2C19 activ = human CYP2C19 activators, primary screen, biochemical, luminescence. recombinant CYP2C19, luciferin-H EGE luminescence; hits give high values; 0 = fully inhibited enzyme, 1 = untreated enzyme. activation factor at 5 µM. 96,000 tested, under 10 active;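 active = activation factor of at least 2 at 5 µM in the primary screen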;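 also: 0 = wells with 2.5 mM tranylcypromine and 1 = vehicle-only wells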
CYP2C9 inhib = blockers of cytochrome P450 2C9 activity – biochemical, luminescence, ADME assay, primary screen; P11712; CYP2C9 Supersomes, luciferin-H conversion; inhibition, % at 5 µM; actives 20% (n = 96,000);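 active = blocking of liver enzyme CYP2C9 beyond about 50% at 5 µM, limit read from the data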
Starred values were filed as active, the others as inactive. Hits are enriched below; roughly 31% of the tested compounds scored in any of these assays.

SMILES	CYP2C9 activ	PLAP act	CYP2C19 inhib	CYP2C19 activ	CYP2C9 inhib
Cc1ccc(-c2cc(C(F)F)n3ncc(C(=O)Nc4c(C)nn(Cc5c(Cl)cccc5Cl)c4C)c3n2)cc1	0.1	1	40.0	0.6	90.9*
O=C(O)CSc1ncnc2c1oc1ccccc12	0.9	1	0.7	1	6.1
CC1CCN(c2nc3c(c(=O)[nH]c(=O)n3C)n2Cc2ccccc2)CC1	0.8	0.9	21.8	0.8	16.6
CC(=O)C1=C(C)NC(=O)NC1c1cc(Br)ccc1OCC(N)=O (stereo not drawn)	1	1.2	11.9	0.9	4.7
CCCOc1ccc(/C=C/C(=O)Nc2ccc([N+](=O)[O-])cc2)cc1	0.4	0.8	41.5	0.6	58.6*
CCCCNC(=S)NNC(=O)c1sccc1C	0.9	1.5	87.7*	0.1	12.2
Cc1ccc(NC(=O)c2cc3c(s2)CCC3)cc1S(=O)(=O)N1CCOCC1	1	1.1	-34.4	1.3	-0.3
O=C(NC1(C(F)(F)F)Oc2ccccc2O1)N1CCCC1	0.8	1.1	12.9	0.9	19.5
c1cncc(-c2nn3c(Cn4cnc5ccccc54)nnc3s2)c1	0.8	1	15.7	0.8	16.7
CCOC(=O)c1ccccc1NC(=O)/C=C/c1cc(OC)c(OC)c(OC)c1	1.1	0.9	-7.1	1.1	-11.6
O=C(OCCNC(=O)c1ccc2ccccc2n1)c1cccnc1	0.3	1	89.6*	0.1	66.4*
O=C1c2ccccc2C(O)N1c1cccnc1 (stereo not drawn)	1.1	0.8	-17.6	1.2	-13.3
Cc1nn2cc(-c3ccccc3)nc2[nH]c1=O	0.3	0.9	5.0	0.9	73.8*
Cc1oc2c(C)c(O)ccc2c(=O)c1-c1ccc2ccccc2n1	0.8	1.1	-13.3	1.1	15.1
COc1ccc(OC)c(C2C=C(c3ccc(C)c(C)c3)Nc3nnnn32)c1 (stereo not drawn)	0	1.1	96.7*	0	95.6*
CCOc1ccc(-c2cc(C(=O)N3CCN(c4ccccn4)CC3)c3ccccc3n2)cc1	0.8	0.9	5.9	0.9	20.6
Cc1ccccc1-c1nc(CS(=O)(=O)CC(=O)Nc2cc(F)ccc2F)c(C)o1	0.9	1.1	-9.1	1.1	14.6
CCN(c1cccc(C(F)(F)F)c1)S(=O)(=O)c1ccc2c(c1)CCN2C(C)=O	0.7	1.2	61.4*	0.4	28.5
CCn1c(SCC(=O)Nc2cccc(NC(C)=O)c2)nnc1C(C)C	1.2	1.2	-13.2	1.1	-21.7
O=C(Nc1ccc2c(c1)OCCO2)C1CCN(c2nnnn2-c2ccccc2)CC1	0.8	1	13.2	0.9	24.8
O=C(Nn1cnnc1)c1ccc(F)c(S(=O)(=O)N2CCCCC2)c1	0.3	1.2	99.4*	0	72.5*
CCOC(=O)C1C(=O)OC(C)(C)C1C(C)C(=O)c1ccccc1 (stereo not drawn)	0.7	0.9	72.7*	0.3	28.4
CCN(CC)c1ccc(NC(=O)c2ccco2)c(C)c1	1.3	0.8	-5.0	1.1	-33.0
O=C(CSc1ncnc2c1oc1ccccc12)Nc1ccccc1C(F)(F)F	0.2	1	44.1	0.6	84.8*
Cn1c(SCc2ccccc2Cl)nc(C(F)(F)F)cc1=O	0.9	0.9	-2.8	1	13.7
SMILES	CYP2C9 activ	PLAP act	CYP2C19 inhib	CYP2C19 activ	CYP2C9 inhib
Cc1ccc(/C=N/n2cnc3sc(-c4ccccc4)cc3c2=O)o1	1	0.9	1.6	1	3.4
COCCn1cc(C(=S)N2CCOCC2)c2ccccc21	1.3	1	-5.4	1.1	-33.0
CC(=O)OCc1c(C(F)(F)F)nn(C)c1Oc1ccccc1	0.8	1.1	91.7*	0.1	21.7
Cc1ccc(O)c(-c2cc(C(F)(F)C(F)F)nc(-c3ccccc3)n2)c1	1	1.1	-5.3	1.1	4.2
CCOC(=O)CNc1c(-c2ccccc2)nc2ccc(Cl)cn12	0.5	0.9	57.5*	0.4	49.8
Cc1cn(C(=O)C(C)N2C(=O)c3ccccc3C2=O)c(C)n1 (stereo not drawn)	0.8	0.9	50.5*	0.5	24.7
C=C(C)Cn1c(-c2ccc(OC)cc2)nc2ccccc21	0	1.5	90.1*	0.1	96.5*
Cc1cc(C)n(-c2nc(C)nc3sc4c(c23)CCC(C)C4)n1 (stereo not drawn)	1	1	17.7	0.8	-0.2
COc1ccc(-c2cc3nc(C)cc(N)n3n2)cc1	0.7	0.9	77.1*	0.2	29.7
CC1(c2ccc3c(c2)OCO3)NC(=O)N(CC(=O)Nc2ccc(N3CCOCC3)cc2)C1=O (stereo not drawn)	0.4	1.4	20.3	0.8	58.7*
COc1ccc(N(C(=O)C(C)C)S(=O)(=O)c2cccs2)cc1	0.2	1.2	97.0*	0	80.2*
CCCOc1ccccc1C1NC(=O)NC(C)=C1C(=O)OCCOC(C)C (stereo not drawn)	0.5	1.2	55.9*	0.4	52.8*
Cc1ccc(N2C(=O)CSC23C(=O)Nc2ccccc23)cc1 (stereo not drawn)	0.6	1.9	79.2*	0.2	42.1
O=C(CSc1ccc(Cl)cc1)N1CCOCC1	1.2	0.8	73.5*	0.3	-16.9
COc1ccc(CCNC(=O)CN(c2ccc(OC)c(OC)c2)S(C)(=O)=O)cc1OC	0.8	0.9	2.8	1	15.5
Cc1ccc(-c2nnn(CC(=O)Nc3ccc(S(=O)(=O)N4CCC(C)CC4)cc3)n2)cc1	0.6	1	8.4	0.9	39.6
O=C(COC(=O)c1cccnc1)c1ccc(Cl)cc1	0.8	0.9	60.1*	0.4	15.6
CC(C)CNC(=O)COC(=O)c1cc(Cl)cc(Cl)c1N	1.9	0.8	65.7*	0.3	-93.6
Cc1ccc(N=Cc2c(O)n(-c3cc(Cl)ccc3N3CCOCC3)c(=O)c3ccccc23)cc1C	0.8	1.5	-3.9	1	24.0
O=C(COc1ccccc1)N1CCN(S(=O)(=O)Cc2ccccc2)CC1	0.8	0.9	33.5	0.7	21.9
CCOC(=O)N1CCC(N2CCN(S(=O)(=O)c3ccc4ccccc4c3)CC2)CC1	2.2*	1.6	12.8	0.9	-118.2
CC(C)C(=O)N(Cc1ccc2c(c1)OCO2)Cc1ccccn1	0.8	1.1	76.2*	0.2	16.4
CCC1CCCCN1C(=O)CSc1nnc(-c2ccc(OC)cc2)o1 (stereo not drawn)	0.7	1.2	84.6*	0.2	33.7
CCc1nnc(SCC(=O)Nc2ccc(C(C)=O)cc2)nc1CC	0.6	1.4	74.1*	0.3	40.0
Cc1ccc(CC(=O)NCCS(=O)c2ccc(Cl)cc2)cc1 (stereo not drawn)	0.8	0.9	29.1	0.7	18.9
Nc1nnc(Cc2ccc(Cl)c(Cl)c2)s1	0.9	0.8	58.1*	0.4	7.5
O=C(CC1C(=O)NCCN1C(=S)Nc1ccccc1)Nc1ccc2c(c1)OCCO2 (stereo not drawn)	0.4	1	8.8	0.9	58.7*
